In PubChem BioAssay (NCATS) one finds Potency and outcome data, which are given here for 17 compounds.

“And” between values parts separate entries of the source, which are not always exact repeats. Equal values may be shown once. A number with no mark means an inactive call. Records with an inconclusive call do not appear. The source made the active and inactive calls. Unless noted, calls come from the whole dose curve; as a rule, active = well fitted curve in the direction sought with a large enough effect; inconclusive = small, poorly fitted or top-dose-only effect, or another doubt; inactive = no such curve, though single readings can be large; an effect the other way counts as inactive or inconclusive.

Test [1] addresses Cytochrome P450 2C9 (Homo sapiens) (UniProt P11712). The test can be described thus: qHTS Assay for Inhibitors and Substrates of Cytochrome P450 2C9 (AID 883). Note: nearly all actives have a fitted effect of over 60% in size. In outline:
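CYP2C9 deoxyluciferin hydroxylation, 37C, 60 min with NADPH regeneration; 10nM enzyme, 100uM Luciferin-H (KM). Glo detection reagent stopped reaction; luminescence normalized to sulphaphenazole (57uM) full inhibition.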

Test [2] concerns the target Cytochrome P450 3A4 (Homo sapiens) (UniProt P08684). The test can be described thus: qHTS Assay for Inhibitors and Substrates of Cytochrome P450 3A4 (AID 884). Note: nearly all actives have a fitted effect of over 50% in size. An outline of the steps:
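Luminescent readout of luciferin produced by CYP3A4 (20 nM) dealkylation of Luciferin-PPXE, 25 uM (its KM). NADPH-driven reaction ran 60 min at RT after 10 min compound preincubation; data scaled to 57 uM ketoconazole as 100% inhibition.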
(In general: qHTS replaces the single test concentration by a dilution series.)

The target in test [3] is Cytochrome P450 2D6 (Homo sapiens) (UniProt P10635). The test can be described thus: qHTS Assay for Inhibitors and Substrates of Cytochrome P450 2D6 (AID 891). Note: nearly all actives have a fitted effect of over 60% in size. Note: potency is the fitted concentration of half-maximal effect. An outline of the steps:
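Luminescent read-out of luciferin formed by 5 nM human CYP2D6 demethylating 30 uM Luciferin-ME EGE (Km level) over 60 min at room temperature after NADPH regeneration addition. Data normalized to full inhibition by 1.43 uM quinidine.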

A short description of test [4]: qHTS Assay for Identification of Small Molecule Antagonists for NFkB Signaling Pathway (AID 895; active = well fitted inhibition curve with a large enough effect in the signal ratio, with a control signal flat, not every such curve was filed as active; the % refers to the signal ratio). An outline of the steps:
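NFkB-bla ME-180 cervical carcinoma cells with beta-lactamase reporter under NFkB response element; compounds added, then TNF alpha at 10 pM final (EC50), 5 h at 37 C. LiveBLAzer substrate 2 h, room temperature; emission 460/530 nm at 405 nm excitation.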

The target of test [5] is Cytochrome P450 2C19 (Homo sapiens) (UniProt P33261). As to the kind of experiment: qHTS Assay for Inhibitors and Substrates of Cytochrome P450 2C19 (AID 899). Note: nearly all actives have a fitted effect of over 60% in size. In outline:
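In 50mM KPO4, the reaction held 5nM enzyme and KM-level (10uM) Luciferin-H EGE; it ran 60 min at 37C after NADPH regeneration and a 10 min compound preincubation. Luminescence values were scaled to 57uM ketoconazole as complete inhibition.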

The test system of another test is DFO2036. The test can be described thus: qHTS profiling for inhibitors of Plasmodium falciparum proliferation (AID 504749). Note: nearly all actives have a fitted effect of over 60% in size. Note: potency is the fitted concentration of half-maximal effect. Particulars: P. falciparum in erythrocytes, SYBR Green DNA, 72 h; series mostly up to 12.8 µM. An outline of the steps:
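Fluorescence of SYBR Green-bound parasite DNA, read at 485/535 nm, served as the growth measure. Infected erythrocytes were cultured with compound 72 h; artemisinin (0.29 uM) and DMSO wells defined the normalization range.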

A short description of test [6]: S16 Schwann cell PMP22 intronic element beta-lactamase assay (AID 624044; calls by dose curve; note: nearly all actives have a fitted effect of over 15% in size). In outline:
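Beta-lactamase reporter under a PMP22 intronic regulatory element in stable S16 rat Schwann cells; 24 h compound exposure. 460 nm blue signal normalized between DMSO (0%) and potassium clavulanate, with 535 nm FRET tracking viability; curves classed by r2 and response.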

Test [7] in a line: qHTS Assay for Identification of Small Molecule Antagonists for Thrombopoietin (TPO) Signaling Pathway (AID 918). The following applies: TPO-dependent cell signaling reporter, antagonist mode. An outline of the steps:
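Luminescence read-out: GPIIb-promoter luciferase in Ba/F3 cells carrying human TPO receptor. Compounds added with 26 pM TPO (EC50), 24 hrs, 37 C, 5% CO2; cells deprived of IL-3 overnight beforehand. Inhibition of signal scored.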

Test [8] concerns the target Muscarinic acetylcholine receptor M1 (Rattus norvegicus) (UniProt P08482). As to the kind of experiment: qHTS Assay for Antagonists of Acetylcholine Muscarinic M1 Receptor: Measurement of IP-One Response (AID 944). Note: nearly all actives have a fitted effect of over 75% in size. Note: potency is the fitted concentration of half-maximal effect. An outline of the steps: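 Read-out: HTRF competition between d2-IP1 and Eu-cryptate anti-IP1 antibody, emission 620 and 665 nm. Stimulus was carbachol, EC80 (200 nM), for 30 min in M1-CHO cells (rat receptor), after 10 min compound pre-treatment.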

Test [9] concerns the target DNA dC->dU-editing enzyme APOBEC-3G (Homo sapiens) (UniProt Q9HC16). As to the kind of experiment: qHTS for inhibitors of Vif-A3G interactions: Validation (AID 588379). In outline: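 Yellow fluorescence (Ex 488, Em 500-530) of Vif-coexpressing HeLa A3G-eYFP cells, scanned by Acumen cytometer, reports blocked A3G degradation. Cells plated at 700/well overnight at 37 deg C before compound addition, then a further overnight compound incubation at 37 deg C.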

Test [10] deals with Tyrosyl-DNA phosphodiesterase 1 (Homo sapiens) (UniProt Q9NUW8). As to the kind of experiment: Confirmation Assay for Inhibitors of Tyrosyl-DNA Phosphodiesterase (TDP1) (AID 489007). Note: potency is the fitted concentration of half-maximal effect; nearly all actives have a fitted effect of over 40% in size. Particulars: recombinant human TDP1 enzymatic activity, dose-response. In outline: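 AlphaScreen read-out: streptavidin donor and anti-FITC acceptor beads (10 ug/ml) bind intact substrate, so Tdp1 removal of tyrosine-FITC lowers signal. Enzyme 1 nM, substrate 15 nM, 5 min reaction at room temperature after 15 min compound preincubation.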
Tyrosyl-DNA phosphodiesterase 1 (Homo sapiens), sequence (Q9NUW8 whole entry, looked up): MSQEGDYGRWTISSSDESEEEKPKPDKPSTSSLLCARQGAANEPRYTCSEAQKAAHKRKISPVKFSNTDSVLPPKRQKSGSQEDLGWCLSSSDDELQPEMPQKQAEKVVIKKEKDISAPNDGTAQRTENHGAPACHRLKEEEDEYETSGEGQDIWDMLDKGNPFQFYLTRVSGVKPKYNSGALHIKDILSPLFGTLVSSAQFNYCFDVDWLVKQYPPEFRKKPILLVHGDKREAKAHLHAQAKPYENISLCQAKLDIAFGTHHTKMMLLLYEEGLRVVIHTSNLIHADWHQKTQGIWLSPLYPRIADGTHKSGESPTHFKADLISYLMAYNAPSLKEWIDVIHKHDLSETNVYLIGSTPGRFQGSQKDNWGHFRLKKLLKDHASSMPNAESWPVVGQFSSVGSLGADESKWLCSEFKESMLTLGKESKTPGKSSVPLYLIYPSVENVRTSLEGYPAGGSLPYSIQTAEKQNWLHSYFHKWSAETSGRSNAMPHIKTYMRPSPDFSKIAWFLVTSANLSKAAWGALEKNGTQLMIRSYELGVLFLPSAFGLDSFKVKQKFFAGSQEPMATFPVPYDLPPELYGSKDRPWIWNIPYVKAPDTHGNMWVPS

In test [11] the target is Muscarinic acetylcholine receptor M1 (Rattus norvegicus) (UniProt P08482). The test can be described thus: qHTS Assay for Antagonists of Acetylcholine Muscarinic M1 Receptor: Kinetic Measurement of Intracellular Calcium Response (AID 943). Note: nearly all actives have a fitted effect of over 75% in size. Note: potency is the fitted concentration of half-maximal effect. An outline of the steps: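 Read-out: peak over basal Fluo-4 fluorescence, kinetic at 1 Hz for 4 min after EC80 carbachol (100 nM final). Rat M1-CHO cells, dye loaded 1 h at 37C, compound added 10 min before agonist.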
Muscarinic acetylcholine receptor M1 (Rattus norvegicus), sequence (P08482 whole entry, looked up): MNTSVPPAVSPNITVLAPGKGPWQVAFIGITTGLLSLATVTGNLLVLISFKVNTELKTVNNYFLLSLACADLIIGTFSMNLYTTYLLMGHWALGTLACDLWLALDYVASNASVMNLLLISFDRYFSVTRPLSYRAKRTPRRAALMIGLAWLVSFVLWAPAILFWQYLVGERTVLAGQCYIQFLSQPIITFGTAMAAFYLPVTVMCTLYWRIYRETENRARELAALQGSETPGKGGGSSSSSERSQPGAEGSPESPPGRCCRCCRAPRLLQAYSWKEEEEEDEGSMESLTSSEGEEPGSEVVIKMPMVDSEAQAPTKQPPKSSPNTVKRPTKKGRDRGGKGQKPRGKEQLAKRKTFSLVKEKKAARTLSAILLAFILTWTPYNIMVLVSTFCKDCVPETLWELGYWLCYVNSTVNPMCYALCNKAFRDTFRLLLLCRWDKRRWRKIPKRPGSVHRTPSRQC

Cytochrome P450 2C9 (Homo sapiens), sequence (P11712 whole entry, looked up): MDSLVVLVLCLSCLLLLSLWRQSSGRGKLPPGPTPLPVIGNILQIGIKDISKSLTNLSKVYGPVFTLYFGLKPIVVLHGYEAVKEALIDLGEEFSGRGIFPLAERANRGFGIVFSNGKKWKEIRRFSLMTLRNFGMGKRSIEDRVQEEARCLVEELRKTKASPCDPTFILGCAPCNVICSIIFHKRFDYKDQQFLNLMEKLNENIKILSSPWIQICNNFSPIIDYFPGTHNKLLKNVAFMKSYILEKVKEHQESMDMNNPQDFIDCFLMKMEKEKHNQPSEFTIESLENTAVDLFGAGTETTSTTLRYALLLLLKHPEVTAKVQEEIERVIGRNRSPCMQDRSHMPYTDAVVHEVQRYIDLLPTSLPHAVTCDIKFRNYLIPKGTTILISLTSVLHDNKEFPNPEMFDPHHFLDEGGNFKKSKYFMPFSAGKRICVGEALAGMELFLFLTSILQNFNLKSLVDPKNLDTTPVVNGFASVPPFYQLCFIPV
Cytochrome P450 2C19 (Homo sapiens), sequence (P33261 whole entry, looked up): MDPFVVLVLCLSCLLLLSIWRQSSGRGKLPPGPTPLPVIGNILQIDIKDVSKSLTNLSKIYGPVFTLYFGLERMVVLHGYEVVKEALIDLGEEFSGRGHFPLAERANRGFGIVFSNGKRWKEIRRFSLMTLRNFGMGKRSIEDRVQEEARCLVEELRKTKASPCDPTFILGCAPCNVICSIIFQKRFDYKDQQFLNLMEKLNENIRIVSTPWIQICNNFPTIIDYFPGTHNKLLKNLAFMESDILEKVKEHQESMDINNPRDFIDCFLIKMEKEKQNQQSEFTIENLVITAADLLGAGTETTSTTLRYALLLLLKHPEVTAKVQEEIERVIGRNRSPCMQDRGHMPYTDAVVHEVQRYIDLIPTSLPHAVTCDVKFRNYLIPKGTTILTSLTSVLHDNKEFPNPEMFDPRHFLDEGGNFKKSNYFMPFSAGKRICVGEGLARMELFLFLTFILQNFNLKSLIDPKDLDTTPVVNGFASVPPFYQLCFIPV
Cytochrome P450 2D6 (Homo sapiens), sequence (P10635 whole entry, looked up): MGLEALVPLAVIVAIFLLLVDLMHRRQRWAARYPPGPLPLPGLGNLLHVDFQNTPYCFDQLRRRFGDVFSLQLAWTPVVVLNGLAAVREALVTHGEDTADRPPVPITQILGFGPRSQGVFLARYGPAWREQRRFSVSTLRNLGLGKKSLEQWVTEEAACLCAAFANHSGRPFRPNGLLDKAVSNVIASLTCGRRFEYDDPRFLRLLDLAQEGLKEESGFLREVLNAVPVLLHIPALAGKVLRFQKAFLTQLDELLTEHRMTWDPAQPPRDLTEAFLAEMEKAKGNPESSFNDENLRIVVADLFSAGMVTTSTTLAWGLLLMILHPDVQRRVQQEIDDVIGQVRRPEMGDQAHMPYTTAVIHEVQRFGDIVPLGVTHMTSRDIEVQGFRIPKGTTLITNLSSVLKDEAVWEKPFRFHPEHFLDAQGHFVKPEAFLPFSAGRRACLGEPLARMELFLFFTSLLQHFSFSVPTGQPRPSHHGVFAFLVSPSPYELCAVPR
Cytochrome P450 3A4 (Homo sapiens), sequence (P08684 whole entry, looked up): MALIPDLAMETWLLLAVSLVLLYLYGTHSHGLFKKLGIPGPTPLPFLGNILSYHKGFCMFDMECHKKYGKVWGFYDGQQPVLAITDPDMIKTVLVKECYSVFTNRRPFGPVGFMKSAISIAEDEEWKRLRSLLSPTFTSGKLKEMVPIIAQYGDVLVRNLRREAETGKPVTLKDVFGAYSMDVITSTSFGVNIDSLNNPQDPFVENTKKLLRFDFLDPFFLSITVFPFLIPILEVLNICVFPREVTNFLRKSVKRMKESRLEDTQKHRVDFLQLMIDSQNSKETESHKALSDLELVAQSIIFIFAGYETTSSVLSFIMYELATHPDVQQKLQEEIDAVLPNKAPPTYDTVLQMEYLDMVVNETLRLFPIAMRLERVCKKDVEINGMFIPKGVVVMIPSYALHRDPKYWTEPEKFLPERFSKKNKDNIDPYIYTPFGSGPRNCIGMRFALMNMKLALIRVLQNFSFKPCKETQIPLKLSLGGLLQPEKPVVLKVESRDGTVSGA
DNA dC->dU-editing enzyme APOBEC-3G (Homo sapiens), sequence (Q9HC16 whole entry, looked up): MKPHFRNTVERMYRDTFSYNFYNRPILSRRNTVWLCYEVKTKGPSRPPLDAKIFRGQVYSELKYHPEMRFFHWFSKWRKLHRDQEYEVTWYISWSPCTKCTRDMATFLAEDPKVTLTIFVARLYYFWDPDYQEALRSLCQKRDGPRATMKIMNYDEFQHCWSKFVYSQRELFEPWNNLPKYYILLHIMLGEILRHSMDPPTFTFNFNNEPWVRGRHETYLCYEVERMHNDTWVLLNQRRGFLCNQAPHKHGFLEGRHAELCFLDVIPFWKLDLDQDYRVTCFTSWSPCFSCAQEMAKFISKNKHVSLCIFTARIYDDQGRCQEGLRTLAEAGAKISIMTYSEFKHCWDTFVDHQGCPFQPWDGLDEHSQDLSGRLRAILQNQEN

Turning to `CCN1CCC[C@@H]1CNC(=O)c1cc(S(N)(=O)=O)ccc1OC`, the Potency result in test [1], in test [2], in test [3], in test [4] and in [5] was “inactive” in each case.

Regarding `COc1ccccc1OC[C@H](O)COC(N)=O`, in the test on DFO2036, the Potency result is “inactive”.

Take `CC1(C)S[C@@H]2[C@H](NC(=O)[C@H](C(=O)O)c3ccsc3)C(=O)N2[C@H]1C(=O)O`: the Potency result in the test on DFO2036 was “inactive”.

On to `CCC[C@H]1C(=O)N2C(N(C)C)=Nc3ccc(C)cc3N2C1=O`, for which the outcome in test [6] was inactive.

For the compound `NC(=O)OC[C@H](O)COc1ccc(Cl)cc1`, the compound was called inactive in test [6]. Moreover, the Potency entry in the test on DFO2036 was “inactive”.

In the case of `COCCc1ccc(OC[C@H](O)CNC(C)C)cc1`, the Potency result in test [4] is “inactive”.

As for `COc1c2ccoc2nc2c(OC)c(OC[C@H](O)C(C)(C)O)ccc12`, the Potency result in test [1], in [3] and in test [5] was “inactive” in each case.

Turning to `CN1CCc2cccc3c2[C@@H]1Cc1ccc(O)c(O)c1-3`, the Potency result in test [3] and in test [8] was “inactive” in each case. In addition, in test [7], the Potency was 12.6 µM (active). Also, the compound was called inactive in test [9].

Consider `CN(C)[C@H]1C(=O)C(C(=O)NCN2CCCC2)=C(O)[C@]2(O)C(=O)C3=C(O)c4c(O)cccc4[C@@](C)(O)[C@H]3C[C@@H]12`, for which, in [10], the Potency is 8.91 µM (active). For the same compound, the Potency entry with DFO2036 is “inactive”.

On to `C/C=C\C(=O)N(CC)c1ccccc1C`, for which, in test [2], the Potency result is “inactive”.

On to `CCN(CC)CCC[C@H](C)Nc1ccnc2cc(Cl)ccc12`, for which the Potency is 5.01 µM (active) in test [11] and 3.98 µM (active) with DFO2036.

Regarding `CO[C@H]1C[C@@H](O[C@@H]2[C@H](C)[C@H](O[C@@H]3O[C@@H](C)C[C@@H](N(C)C)[C@@H]3O)[C@H](C)C[C@]3(CO3)C(=O)[C@H](C)[C@H](O)[C@H](C)[C@H](C)OC(=O)[C@@H]2C)O[C@@H](C)[C@H]1O`, in the test with DFO2036, the Potency result is “inactive”.

Consider `CC(C)COC[C@H](CN(Cc1ccccc1)c1ccccc1)N1CCCC1`, for which, in [3], the Potency was 15.8 nM (active). The Potency result in test [11] and in test [8] was “inactive” throughout.

On to `CCN(CC)CCC[C@H](C)Nc1c2ccc(Cl)cc2nc2ccc(OC)cc12`, for which the Potency in test [3] was 199 nM (active) and 126 nM (active); in test [7] it was 10 µM (active); in the test with DFO2036 it was 0.398 µM (active).

Regarding `OCCN1CCN(CC/C=C2\c3ccccc3Sc3ccc(C(F)(F)F)cc32)CC1`, the figures for the Potency in test [11] and in test [8] were 0.891 µM (active) and 5.01 µM (active), respectively.

In the case of `C[C@@H](CN(C)C)CN1c2ccccc2CCc2ccccc21`, the Potency was 5010 nM (active) in [3], 0.141 µM (active) in [11] and 0.126 µM (active) in [8]. In the test with DFO2036, the Potency entry was “inactive”.

Consider `CCN1C(=O)N[C@@H](c2ccccc2)C1=O`, for which the result in test [6] was inactive.
